Assay results taken from PubChem BioAssay (EPA / NIEHS).
Calls of active or inactive are those of the source. Rule for the calls: active = hit-call score of the fitted dose curve at least 0.9, where 1 is the maximum; inactive = score below 0.9.

The molecules below were run on Cytochrome P450 3A7 (Homo sapiens) (UniProt P24462) (assay: LTEA_HepaRG_CYP3A7: Life Technologies and Expression Analysis (LTEA) Assay for CYP3A7 using HepaRG (AID 2283492)). Conditions: mRNA level, 48 h; actives raise or lower the signal.
Description: LTEA_HepaRG is a cell based, multiplexed-readout assay that uses HepaRG, a human liver cell line, with measurements taken at 48 hours after chemical dosing on a 96-well plate.LTEA_HepaRG_CYP3A7 is one of 102 assay component(s) measured in the LTEA HepaRG cell culture assay. It is a marker of NR mediated metabolism/Undifferentiated hepatocyte.Data from the assay component LTEA_HepaRG_CYP3A7 was analyzed into 1 endpoint. This assay endpoint, LTEA_HepaRG_CYP3A7, was analyzed with bidirectional fitting relative to DMSO as the negative control and baseline of activity. Using a type of inducible reporter, measures of mRNA induction for gain or loss-of-signal activity can be used to understand regulation of transcription factor activity. To generalize the intended target to other relatable targets, this assay endpoint is annotated to the cyp intended target family, where the subfamily is xenobiotic metabolism.
A total of 1060 chemcials from the ToxCast library were tested in eight-point concentration-response experiments. Cell culture and cytotoxicity assays were conducted at Thermo Fisher Scientific's Custom Services facility (Madison, WI). A single lot of human HepaRG cells (Thermo Fisher Scientific, Frederick, MD) was used for the cell culture experiments. 96-well format collagen type I coated plates of human HepaRG cells were prepared using established methods. Briefly, cryopreserved HepaRG cells were thawed, plated at a density of approximately 100,000 cells/well in HepaRG Thaw, Plate, and General Purpose media (HPRG770, Thermo Fisher Scientific), and incubated for 48 hours. 0.5% DMSO was selected as vehicle control to balance the requisite need of DMSO in HepaRG cultures to maintain differentiation (for example, baseline metabolism, proportions of hepatocytes vs. cholangiocytes), while enabling further hepatic receptor pathway activation (for example, PXR and CAR) in response to chemical exposure. 48 hours after plating, the culture medium was replaced with HepaRG Serum-Free Incudtion Media. Cells were exposed to each test chemical in duplicate and maintained in CO2 incubators for another 48 hours. Chemical plates were thawed to room temperature and 200x concentrations of treatment groups were prepared. 8-point conentration-reponse curves were made with the highest exposure at 100 uM, followed by half-log dilutions, all in 0.5% DMSO. Each test plate contained variouse controls, induction positive controls (1mM phenobarbital), cytotoxicity positive controls ([…] aflatoxin B1), vehicle controls (0.5% DMSO), and total lysis controls (0.5% DMSO). Cell morphology images were taken using an Essen IncuCyte FLR automated microscope, with six 96-well plates imaged in about 24 minutes. Images were captured and exported and JPEG files. Spent culture media was transfered to black-well plates for the LDH assay, and remaining media was sorted at -80 C for later use. Cells were treated with RLT buffer and frozen until shipped for gene expression analysis. Total RNA was isolated from the cell suspension in 75 uL of Buffer RLT (Qiagen, Germantown, MD 20874) by Quintiles/Expression Analysis (Durham, NC) using a custom isolation procedure. Total RNA from each plate well was transferred to a preamplification plate. Fluidigm's 96.96 Dynamic ArrayTM (Fluidigm, Amsterdam, the Netherlands) technology was used for gene expression analyses by quantitative reverse transcription polymerase chain reaction (qRT-PCR, performed by Quintiles/Expression Analysis, Durham, NC)89. Standard TaqManTM Assays (Applied Biosystems/ThermoFisher Scientific, Foster City, CA) were used to assess the expression of 93 genes selected based on their selectivity and sensitivity to important hepatic receptors known to be modulated by environmental chemicals; importance in human hepatocyte functionality; and hepatotoxicity. […]

Sequence of Cytochrome P450 3A7 (Homo sapiens) (P24462 whole entry, looked up): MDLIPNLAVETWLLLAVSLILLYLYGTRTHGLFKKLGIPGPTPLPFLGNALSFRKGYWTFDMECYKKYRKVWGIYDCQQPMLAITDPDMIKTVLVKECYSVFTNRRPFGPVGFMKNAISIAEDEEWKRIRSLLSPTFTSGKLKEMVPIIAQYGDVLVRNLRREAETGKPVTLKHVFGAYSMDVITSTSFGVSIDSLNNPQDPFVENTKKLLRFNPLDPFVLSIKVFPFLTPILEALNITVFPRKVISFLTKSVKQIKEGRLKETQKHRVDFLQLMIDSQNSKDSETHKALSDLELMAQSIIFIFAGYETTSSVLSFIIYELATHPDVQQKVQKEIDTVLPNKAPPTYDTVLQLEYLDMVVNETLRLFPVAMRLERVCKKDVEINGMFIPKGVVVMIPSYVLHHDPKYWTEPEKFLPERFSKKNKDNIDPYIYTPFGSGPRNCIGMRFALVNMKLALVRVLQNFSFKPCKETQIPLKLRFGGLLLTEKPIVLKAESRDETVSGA

SMILES | outcome | AC50
C=CCc1ccc2c(c1)OCO2 | inactive | –
[Cl-].[Cl-].[Hg+2] | inactive | –
O=C(Nc1ccccc1)c1ccccc1I | inactive | –
CCCCCCCCOC(=O)c1ccc(C(=O)OCCCCCCCC)c(C(=O)OCCCCCCCC)c1 | inactive | –
CN(C)C(=O)Nc1ccc(Cl)cc1 | inactive | –
CCCCCCCCn1sccc1=O | – | 89.1 µM (active)
CCCCCOC(=O)c1ccccc1C(=O)OCCCCC | inactive | –
ClC1=C(Cl)[C@]2(Cl)[C@H]3[C@H]([C@@H]4C=C[C@H]3C4)[C@@]1(Cl)C2(Cl)Cl | – | 8.45 µM (active)
CC(C)(O)c1cnn2c(-c3ccc(F)c(-c4c(F)cccc4C#N)c3)cnc2n1 | inactive | –
O=C1CCCO1 | inactive | –
CS(=O)(=O)NC(=O)c1cc(Oc2ccc(C(F)(F)F)cc2Cl)ccc1[N+](=O)[O-] | – | 4.43 µM (active)
Cc1ccc(N)cc1 | inactive | –
CCC[CH2][Sn]([Cl])([CH2]CCC)[CH2]CCC | – | 0.377 µM (active)
c1ccc2c(c1)oc1ccccc12 | inactive | –
C[N+](C)(C)CC1CO1 (stereo not given) | inactive | –
CC(C)N(Cc1ccccc1)C(=O)C(C)(C)C | – | 11.5 µM (active)
CN(C)c1ccccc1 | inactive | –
CCOc1cccc(C2(N3CCN(c4ccccc4)CC3)CCC(C)CC2)c1 (stereo not given) | inactive | –
N#CC(Br)Br | inactive | –
Clc1ccc(C(c2ccc(Cl)cc2)C(Cl)Cl)cc1 | – | 9.55 µM (active)

SMILES | outcome | AC50
Cc1cccc(N)c1N | inactive | –
O=[N+]([O-])C(Br)(CO)CO | inactive | –
Cc1cc(N=Nc2ccccc2C)ccc1N | – | 6.38 µM (active)
OCCCl | inactive | –
CCCCOC(=O)c1ccccc1C(=O)OCc1ccccc1 | inactive | –
CCNS(=O)(=O)C(F)(F)C(F)(F)C(F)(F)C(F)(F)C(F)(F)C(F)(F)C(F)(F)C(F)(F)F | inactive | –
O=P(OCCCl)(OCCCl)OCCCl | inactive | –
O=C(N[C@H](c1ccccc1)[C@@H]1CN2CCC1CC2)c1c(Cl)ccc(C(F)(F)F)c1Cl | – | 76.2 µM (active)
CNC(=O)Oc1cccc2c1OC(C)(C)C2 | – | 7.32 µM (active)
Clc1ccccc1Cl | inactive | –
CCN(CC)N=O | inactive | –
c1ccc2c(c1)-c1cccc3cccc-2c13 | – | 9.36 µM (active)
COc1cc(C=O)cc2c1[C@H](COC(N)=O)[C@]1(OC(C)=O)ON2C[C@H]2[C@@H]1N2C(C)=O | inactive | –
Oc1ccccc1Cl | inactive | –
Nc1cc(Cl)cc(C(=O)O)c1Cl | inactive | –
CCCCCCCCCCCCCN1CC(C)OC(C)C1 (stereo not given) | inactive | –
COC(=O)Nc1nc2ccccc2[nH]1 | inactive | –
CC(C)(C)OOC(C)(C)CCC(C)(C)OOC(C)(C)C | inactive | –
C1=Cc2cccc3cccc1c23 | inactive | –
O=Cc1ccco1 | inactive | –
